# Source: ChEMBL document CHEMBL4513216, “Probing the Open Global Health Chemical Diversity Library for Multistage-Active Starting Points for Next-Generation Antimalarials” (ACS Infect Dis, 2020)
# About 8,600 (12%) of roughly 69,000 compounds showed an effect of 50% or more. The sample as a whole holds a higher share of strong results than the screen did.
# System: Plasmodium berghei
# Test: Screen against P. berghei liver stage (PbLuc), transformed with Luciferase, at 10uM
# Assay type: functional, HepG2
# Settings: tested at 10 uM
row,SMILES,INHIBITION [%]
1,Cc1cc(C)cc(OCC(O)CN2CCN(c3nccs3)CC2)c1 (configuration not stated),53.4
2,COCCN1CCN(Cc2c(C)noc2C)Cc2cccnc21,36.9
3,COc1cccc(C(=O)N2CCN(C(=O)CCCn3ccnc3)CC2)c1,40.9
4,CN1CCC(CN(C)C(=O)c2cc(C3CCCN3C)ccn2)CC1 (configuration not stated),-12.9
5,Cc1n[nH]c(C)c1CNC(=O)CSCc1ccccc1Cl,-26.4
6,O=c1[nH]c2ccccc2c2c1CCO2,30.7
7,Cc1ccc(S(=O)(=O)NC(=O)CCC(F)(F)F)cc1N(C)C,13.139
8,Cn1cc(CC2CC(=O)N(Cc3ccc(OC(F)F)cc3)C2=O)cn1 (configuration not stated),16.6
9,O=C(c1ccco1)N1CCc2ncc(CN3CCOCC3)n2CC1,5.44
10,CCc1ccc(NC(=O)C2OC(c3cccs3)=NN2C(C)=O)cc1 (configuration not stated),52.1
11,OC(COc1ccccc1)CN1CCN(c2nccs2)CC1 (configuration not stated),27.7
12,Cc1cc(CN2CCC(CNS(=O)(=O)c3ccccc3F)CC2)c(C)o1,14.4
13,COc1ccc(CCNC(=O)NC2CCCC2)cc1OC,-24.9
14,O=C(NCc1cccnc1)C1CN(c2cnc3ccccc3n2)CCN1 (configuration not stated),37.8
15,CN(C1CCN(c2ccccn2)CC1)S(=O)(=O)c1cccs1,33
16,O[C@@H]1CN(Cc2ccncc2)C[C@H]1Oc1ccccc1,39.7
17,CN(C)C(=O)[C@H]1C[C@H]2OCC[C@H]2N(Cc2ccc3ccccc3n2)C1,25.2
18,CCOCC1CN(C(=O)CS(C)(=O)=O)Cc2cnn(C)c21 (configuration not stated),19.5
19,O=C(c1n[nH]c2c1CCC2)N1CCCC1c1nc(-c2ccccc2)no1 (configuration not stated),-68.4
20,COc1ccccc1-c1nnc2n1N=C(N)C(C#N)S2 (configuration not stated),34.3
21,O=C(NC1CC1)c1ccn(COc2c(Cl)cccc2Cl)n1,43.3
22,CCc1cc(C(=O)N2CCCC2c2nc(O)cc(CC)n2)on1 (configuration not stated),1.11
23,CC(=O)N1CCC(C(=O)N2CCCC(Cc3cccc(C)n3)C2)CC1 (configuration not stated),-18.9
24,CC(C)CCN1CCN(C(=O)c2cnccn2)CC1,25
25,CN(Cc1cccc(-n2cccn2)c1)C(=O)c1ccnc(N)c1,21.2
26,COCc1nc(C(=O)N2CCCC(n3cccn3)C2)cs1 (configuration not stated),17.8

row,SMILES,INHIBITION [%]
1,CC(C)CCC(=O)NCc1ccc(N2CCCCC2)cc1,15.5
2,c1ccc(CCCC2CN(Cc3ncc[nH]3)CCO2)cc1 (configuration not stated),28.5
3,CCOc1nnc(CN2CCC(c3cc4ccccc4[nH]3)CC2)s1,-14.2
4,Cc1ccc(S(=O)(=O)N2CCC(c3n[nH]cc3C)C2)cc1 (configuration not stated),32.8
5,Cc1cccc2c1cnn2CCCNC(=O)C1CC1,66.5
6,c1cncc(-c2nnc(C3(c4ccc5c(c4)OCO5)CCOCC3)o2)c1,72.2
7,Cn1cc(CN2CCOC(c3cccc(-c4cccc(F)c4)n3)C2)cn1 (configuration not stated),23.9
8,CCC(=O)N1CCC2(C=C(C(=O)N3CCCC3)c3ccccc32)CC1,34.9
9,Cc1ccc(N2C[C@@H]3CN(Cc4csc(C)n4)CCO[C@@H]3C2)nn1,42.6
10,COc1ccccc1CN(CC1CCCO1)C(=O)c1ccc(F)cn1 (configuration not stated),5.23
11,Cc1ccc(S(=O)(=O)NC(=O)CCc2ccco2)cc1N(C)C,-18.9
12,CCCc1ccc(S(=O)(=O)NC2(CC(N)=O)CCC2)cc1,51.3
13,c1nnc(Nc2cncc(C3CCCN3)n2)s1 (configuration not stated),13.285
14,CCO[C@H]1CN(C(=O)c2ccc3c(c2)OCO3)[C@@H]2COC[C@H]12,57.9
15,CCOCC1CN(Cc2cnn(C)c2)Cc2nn(CC3CC3)cc21 (configuration not stated),67.2
16,CN(C)C(=O)CS(=O)(=O)Cc1cc(Cl)c2c(c1)OCCO2,16.9
17,Cc1ccc2c(c1)C(NC(=O)N(C)C)CC21CCN(CC2CC2)CC1 (configuration not stated),22.4
18,COCCN1CC2(CCCN(C(=O)CCCc3cccs3)C2)CCC1=O (configuration not stated),25.1
19,COc1ccccc1C(=O)N1CCN(C(=O)CCn2ccnc2)CC1,-27.4
20,COc1ccccc1C(C)(C)NC(=O)NC1CCC(O)CC1 (configuration not stated),-30.3
21,O=C(NCCc1ccccc1)NCCN1CCC(c2cccs2)CC1,38
22,CCN1CCCCC1C(=O)N1CCc2onc(-c3ccc(Cl)cc3)c2C1 (configuration not stated),20.2
23,CCc1cnc(N)nc1NCCCn1nc(C)nc1C,14.6
24,O=C(Nc1cccnc1)NC1(c2cccc(F)c2)CC1,-2.39
25,CN(c1ccc(C(N)=O)nn1)C1CCC1,-8.73
26,O=C(c1cnccn1)N1CCN(Cc2csc(-c3ccccc3)n2)CC1,59.4
